Experiment [1] addresses Androgen receptor (Homo sapiens) (UniProt P10275). Put plainly: qHTS assay for small molecule agonists of androgen receptor signaling (AID 588515; active means well fitted curve in the direction sought with a large enough effect in the signal ratio, with a control signal flat; the % refers to the signal ratio; further: on the % scale 0 is the no-effect control and ±100 the full control effect). As to conditions: AR-UAS-bla HEK293, beta-lactamase ratio, agonist 16 h; stronger effect = higher value. A digest of the protocol:
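EC50 and efficacy came from Hill fits of titrations (up to 92 uM) normalized to 30 nM R1881 as 100% and DMSO as 0%. Compound exposure was 16 h at 37 C on AR-UAS-bla HEK293 cells, with a 405/460/530 nm CCF4 fluorescence read.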

Experiment [2] shares this target. Put plainly: qHTS assay for small molecule antagonists of androgen receptor signaling (AID 588516; active means well fitted curve in the direction sought with a large enough effect in the signal ratio, with a control signal flat, not every such curve was filed as active; the % refers to the signal ratio; further: on the % scale 0 is the no-effect control and ±100 the full control effect). In a few lines: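 AR-UAS-bla-GripTite HEK 293 cells (2000/well, 5 h at 37 C) received compound titrations, then R1881 at 10 nM final; after 16 h at 37 C, CCF4 dye 2 h RT, beta-lactamase fluorescence read; IC50 from Hill fits.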
(In general: qHTS replaces the single test concentration by a dilution series.)

In experiment [3] the target is Glucocorticoid receptor (Homo sapiens) (UniProt P04150). As to the kind of experiment: qHTS assay for small molecule agonists of glucocorticoid receptor signaling (AID 588532; active means well fitted curve in the direction sought with a large enough effect in the signal ratio, with a control signal flat; the % refers to the signal ratio;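 further: 100% = dexamethasone at 0.1 µM and 0% = DMSO only wells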). To be noted: HeLa MMTV-bla, beta-lactamase ratio, agonist, 18 h; stronger effect = higher value; percent of dexamethasone control, DMSO zero. A digest of the protocol:
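MMTV-bla HeLa, beta-lactamase reporter; medium with 1% charcoal/dextran-stripped FBS; cpds up to 92 uM, 18 h, 37 C; CCF4 readout 460/530 nm; Hill fit → EC50, efficacy vs 0.1 uM dexamethasone = 100%.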

Experiment [4] in a line: qHTS assay for small molecule antagonists of peroxisome proliferator-activated receptor delta signaling (AID 588535; active means well fitted inhibition curve with a large enough effect in the signal ratio, with a control signal flat, not every such curve was filed as active; the % refers to the signal ratio;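 on max response: cells co-treated with a PPAR-delta agonist as stimulator during compound exposure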). As to conditions: HEK293T PPARd-UAS-bla, beta-lactamase FRET ratio, 18 h; 460 nm channel. A digest of the protocol: (§1)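 Reporter: UAS-bla under PPAR-delta response element, HEK293T host. Medium: 2% charcoal/dextran FBS. Dosing: titration, 18 hrs, 37 C. Detection: CCF4, 2 hrs RT, 405 ex/460 and 530 em.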

The target of experiment [5] is Peroxisome proliferator-activated receptor delta (Homo sapiens) (UniProt Q03181). Described as above. A digest of the protocol:
as §1

In experiment [6] the target is Vitamin D3 receptor (Homo sapiens) (UniProt P11473). Put plainly: qHTS assay for small molecule antagonists of vitamin D receptor signaling (AID 588541).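 Further: receptor activated by calcitriol during compound treatment; series mostly up to about 77 µM; on the % scale 0 is the no-effect control and ±100 the full control effect.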 In a few lines:
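VDR-UAS-bla HEK293T cells (2000/well, 2% charcoal-stripped FBS) were treated with titrated compounds plus 1-alpha,25-dihydroxyvitamin D3 (50 nM or 3 nM final) for 16 h at 37 C. CCF4 beta-lactamase fluorescence was read; Hill fits gave IC50.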

For experiment [7] the target is unchanged. As to the kind of experiment: qHTS assay for small molecule agonists of vitamin D receptor signaling (AID 588543).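 Further: 0% = DMSO basal and 100% = reference agonist control.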 A digest of the protocol: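 GeneBLAzer VDR-UAS-bla HEK293T cells in 2% charcoal-stripped FBS medium were dosed with compound titrations for 16 h at 37 °C; CCF4 β-lactamase readout (405 nm ex, 460/530 nm em). EC50 and efficacy from Hill fits, normalized to 50 nM calcitriol (100%) and DMSO (0%).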

The nature of experiment [8]: qHTS assay for small molecule agonists of retinoid X receptor alpha signaling (AID 588544).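 On activation: 0% = DMSO basal wells and 100% = reference agonist.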 As to conditions: HEK293T RXRa-UAS-bla, beta-lactamase reporter, 18 h; 530 nm emission.
The target of experiment [9] is Retinoic acid receptor RXR-alpha (Homo sapiens) (UniProt P19793). The experiment is described as above.
The target of experiment [10] is Thyroid hormone receptor beta (Homo sapiens) (UniProt P10828). As to the kind of experiment: qHTS assay for small molecule agonists of thyroid hormone receptor beta signaling (AID 588545). A digest of the protocol: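 HEK 293 TR-UAS-bla; agonist mode; 18 hrs, 37 C; CCF4, ex 405/em 460 and 530 nm; norm. T3 10 nM = 100%, DMSO = 0%; Hill fit → EC50, efficacy.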
Experiment [11] is described as follows: qHTS assay for small molecule antagonists of retinoid X receptor alpha signaling (AID 588546; active means well fitted inhibition curve with a large enough effect in the signal ratio, with a control signal flat, not every such curve was filed as active; the % refers to the signal ratio;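 further: cells stimulated with 9-cis-retinoic acid as agonist; on the % scale 0 is the no-effect control and ±100 the full control effect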). To be noted: HEK293T RXRa-UAS-bla, beta-lactamase ratio, antagonist mode; measured here: W530 green channel, cytotoxicity proxy. In a few lines:
(§2)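 Beta-lactamase reporter inhibition, read as CCF4 fluorescence ratio (ex 405, em 460/530 nm) after 2 h at RT. HEK293T UAS-bla cells, 2500/well, were stimulated with 9-cis-RA at 500 or 100 nM final alongside test compound for 18 h at 37 C.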

In experiment [12] the target is Retinoic acid receptor RXR-alpha (Homo sapiens) (UniProt P19793). Described as above. To be noted: HEK293T RXRa-UAS-bla, beta-lactamase ratio, antagonist mode. A digest of the protocol: as §2
In experiment [13] the target is Thyroid hormone receptor beta (Homo sapiens) (UniProt P10828). As to the kind of experiment: qHTS assay for small molecule antagonists of thyroid hormone receptor beta signaling (AID 588547; active means well fitted inhibition curve with a large enough effect in the signal ratio, with a control signal flat, not every such curve was filed as active; the % refers to the signal ratio). To be noted: TR-UAS-bla HEK293, beta-lactamase ratio, antagonist mode, 18 h. A digest of the protocol: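 TR-UAS-bla GripTite HEK293 cells in 2% charcoal/dextran FBS medium were preincubated 4 h at 37 C, given compound (0.59 nM to 92 uM) plus 0.4 nM T3 (final) for 18 h, then CCF4 for 2 h at RT; Hill fit gave IC50.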

Experiment [14] deals with Voltage-gated inwardly rectifying potassium channel KCNH2 (Homo sapiens) (UniProt Q12809). Put plainly: qHTS Assay for Small Molecule Inhibitors of the Human hERG Channel Activity (AID 588834; active means well fitted inhibition curve with a large enough effect;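 further: top concentration of the series differs between compounds; on the % scale 0 is the no-effect control and ±100 the full control effect; lower thallium flux fluorescence means stronger hERG block; nearly all actives have a fitted effect of over 50% in size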). A digest of the protocol: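 U2OS cells transduced with hERG via BacMam (MOI ~100), plated 2000/well, loaded with FluxOR thallium dye, compound ~10 min, then stimulation buffer; fluorescence decrease read kinetically; AC50 from Hill fits.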

The target in experiment [15] is Estrogen receptor (Homo sapiens) (UniProt P03372). As to the kind of experiment: qHTS assay for small molecule antagonists of estrogen receptor alpha signaling (AID 588513; active means well fitted curve in the direction sought with a large enough effect in the signal ratio, with a control signal flat, not every such curve was filed as active; the % refers to the signal ratio; further: on the % scale 0 is the no-effect control and ±100 the full control effect). A digest of the protocol:
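ER-alpha-UAS-bla GripTite HEK 293 cells in medium with 2% charcoal/dextran-treated FBS were preincubated 4 h at 37 C, dosed with compound (1:2 titration), stimulated with 0.5nM 17-beta-estradiol for 18 h, then read by CCF4 beta-lactamase fluorescence.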

For experiment [16] the target is unchanged. As to the kind of experiment: qHTS assay for small molecule agonists of estrogen receptor alpha signaling (AID 588514).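 Further: 0% = vehicle only and 100% = reference agonist; nearly all actives have a fitted effect of over 70% in size.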 A digest of the protocol:
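Cells were plated at 5000/well, incubated 4 hrs at 37 C, dosed with compound titration series, incubated 18 hrs at 37 C, loaded with CCF4 dye for 2 hrs at RT, then fluorescence was read.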

For experiment [17], the target named is Peroxisome proliferator-activated receptor gamma (Homo sapiens) (UniProt P37231). Put plainly: qHTS assay for small molecule agonists of peroxisome proliferator-activated receptor gamma signaling (AID 588536; active means well fitted curve in the direction sought with a large enough effect in the signal ratio, with a control signal flat, not every such curve was filed as active; the % refers to the signal ratio;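 further: 0% = DMSO basal wells and 100% = rosiglitazone at 2 µM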). A digest of the protocol:
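HEK293 UAS-bla reporter line, 1% charcoal/dextran FBS; titration, 16 h, 37 C; CCF4 loading 2 h RT; fluorescence 460/530 nm. Normalized to rosiglitazone 2 uM = 100%, DMSO = 0%.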

For experiment [18], the target named is Bile acid receptor (Homo sapiens) (UniProt Q96RI1). As to the kind of experiment: qHTS assay for small molecule antagonists of farnesoid X receptor signaling (AID 588526). Further: on the % scale 0 is the no-effect control and ±100 the full control effect. A digest of the protocol: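 Concentration-response titrations were fitted to the Hill equation for half-maximal inhibition and maximal response, with data normalised to 50 uM chenodeoxycholic acid and DMSO control wells. Cells: FXR-UAS-bla HEK293T, dialyzed FBS.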

The target of experiment [19] is Glucocorticoid receptor (Homo sapiens) (UniProt P04150). Put plainly: qHTS assay for small molecule antagonists of glucocorticoid receptor signaling (AID 588533; active means well fitted inhibition curve with a large enough effect in the signal ratio, with a control signal flat, not every such curve was filed as active; the % refers to the signal ratio;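 further: cells stimulated with 2 nM dexamethasone as agonist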; further: potency means the concentration at half of the fitted maximal effect). A digest of the protocol:
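Antagonist-mode qHTS: compound titrations added to GRE-bla HeLa cells, then dexamethasone 2 nM final; 18 h, 37 C. CCF4 FRET fluorescence normalized to dexamethasone and DMSO; IC50 from Hill fit.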

For experiment [20], the target named is Peroxisome proliferator-activated receptor gamma (Homo sapiens) (UniProt P37231). Put plainly: qHTS assay for small molecule antagonists of peroxisome proliferator-activated receptor gamma signaling (AID 588537; active means well fitted inhibition curve with a large enough effect in the signal ratio, with a control signal flat, not every such curve was filed as active; the % refers to the signal ratio;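 further: reporter cells co-stimulated with 50 nM rosiglitazone agonist during compound treatment; % of control where 0% means no effect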). A digest of the protocol: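 We seeded GeneBLAzer HEK293 reporter cells at 3000 per well, allowed 6-6.5 h attachment at 37 C, then co-treated with test compound titrations and 50 nM rosiglitazone overnight (16 h). Inhibition was quantified from 460/530 nm emission ratios.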

Molecules are shown by their SMILES. “And” between values parts separate entries of the source, which are not always exact repeats. Equal entries are not always repeated. Records with an inconclusive call do not appear. The source made the active and inactive calls. Unless noted, the call rests on the fitted dose curve.

Sequence of Androgen receptor (Homo sapiens) (P10275 whole entry, looked up): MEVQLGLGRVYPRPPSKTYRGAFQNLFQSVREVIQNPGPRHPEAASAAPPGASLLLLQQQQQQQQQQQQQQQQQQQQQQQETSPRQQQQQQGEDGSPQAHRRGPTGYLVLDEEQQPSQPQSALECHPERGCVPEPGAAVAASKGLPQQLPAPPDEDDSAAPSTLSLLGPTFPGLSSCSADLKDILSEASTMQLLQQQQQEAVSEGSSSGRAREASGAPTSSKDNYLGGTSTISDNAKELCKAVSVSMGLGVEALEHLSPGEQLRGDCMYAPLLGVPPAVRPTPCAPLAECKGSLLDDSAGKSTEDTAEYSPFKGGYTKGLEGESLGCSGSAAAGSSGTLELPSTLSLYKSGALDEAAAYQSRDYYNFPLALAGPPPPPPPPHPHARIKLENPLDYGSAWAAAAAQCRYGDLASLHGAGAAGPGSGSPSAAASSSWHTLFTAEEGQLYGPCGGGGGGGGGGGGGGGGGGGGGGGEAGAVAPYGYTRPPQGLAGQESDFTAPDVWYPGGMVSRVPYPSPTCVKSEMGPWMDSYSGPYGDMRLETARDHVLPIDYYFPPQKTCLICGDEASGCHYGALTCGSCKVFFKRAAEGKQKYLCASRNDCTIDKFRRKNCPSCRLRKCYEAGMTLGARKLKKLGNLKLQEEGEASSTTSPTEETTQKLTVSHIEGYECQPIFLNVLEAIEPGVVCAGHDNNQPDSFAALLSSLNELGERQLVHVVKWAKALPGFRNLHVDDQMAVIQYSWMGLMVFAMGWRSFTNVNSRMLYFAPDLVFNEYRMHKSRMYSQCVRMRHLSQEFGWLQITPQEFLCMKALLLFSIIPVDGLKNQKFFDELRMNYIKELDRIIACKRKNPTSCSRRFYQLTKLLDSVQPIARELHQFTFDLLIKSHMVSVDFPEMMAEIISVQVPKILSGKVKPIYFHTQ
Sequence of Peroxisome proliferator-activated receptor gamma (Homo sapiens) (P37231 whole entry, looked up): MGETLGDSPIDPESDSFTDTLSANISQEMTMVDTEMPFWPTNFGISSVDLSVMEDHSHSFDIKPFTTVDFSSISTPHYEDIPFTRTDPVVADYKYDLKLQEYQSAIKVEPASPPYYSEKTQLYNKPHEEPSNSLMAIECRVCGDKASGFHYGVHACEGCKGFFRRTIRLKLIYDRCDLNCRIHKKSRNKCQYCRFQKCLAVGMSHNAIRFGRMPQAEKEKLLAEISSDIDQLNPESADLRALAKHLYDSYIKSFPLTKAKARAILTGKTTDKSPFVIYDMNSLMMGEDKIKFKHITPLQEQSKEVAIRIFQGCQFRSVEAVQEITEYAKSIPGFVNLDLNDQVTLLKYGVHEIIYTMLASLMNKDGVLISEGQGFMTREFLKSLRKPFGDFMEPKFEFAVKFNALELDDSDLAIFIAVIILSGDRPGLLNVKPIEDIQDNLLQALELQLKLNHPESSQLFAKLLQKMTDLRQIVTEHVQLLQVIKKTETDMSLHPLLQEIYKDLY
Sequence of Peroxisome proliferator-activated receptor delta (Homo sapiens) (Q03181 whole entry, looked up): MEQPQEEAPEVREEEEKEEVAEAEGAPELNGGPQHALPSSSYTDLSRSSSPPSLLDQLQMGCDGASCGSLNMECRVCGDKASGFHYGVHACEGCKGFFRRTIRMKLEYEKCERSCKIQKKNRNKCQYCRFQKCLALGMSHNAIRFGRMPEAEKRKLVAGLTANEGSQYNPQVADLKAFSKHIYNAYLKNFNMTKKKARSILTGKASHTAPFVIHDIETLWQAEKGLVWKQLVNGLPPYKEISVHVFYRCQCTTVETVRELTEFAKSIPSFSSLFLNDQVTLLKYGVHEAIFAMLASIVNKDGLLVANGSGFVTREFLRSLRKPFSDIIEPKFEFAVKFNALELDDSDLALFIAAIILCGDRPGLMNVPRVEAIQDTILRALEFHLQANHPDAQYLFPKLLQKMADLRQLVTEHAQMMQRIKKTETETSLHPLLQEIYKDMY
Sequence of Voltage-gated inwardly rectifying potassium channel KCNH2 (Homo sapiens) (Q12809 whole entry, looked up): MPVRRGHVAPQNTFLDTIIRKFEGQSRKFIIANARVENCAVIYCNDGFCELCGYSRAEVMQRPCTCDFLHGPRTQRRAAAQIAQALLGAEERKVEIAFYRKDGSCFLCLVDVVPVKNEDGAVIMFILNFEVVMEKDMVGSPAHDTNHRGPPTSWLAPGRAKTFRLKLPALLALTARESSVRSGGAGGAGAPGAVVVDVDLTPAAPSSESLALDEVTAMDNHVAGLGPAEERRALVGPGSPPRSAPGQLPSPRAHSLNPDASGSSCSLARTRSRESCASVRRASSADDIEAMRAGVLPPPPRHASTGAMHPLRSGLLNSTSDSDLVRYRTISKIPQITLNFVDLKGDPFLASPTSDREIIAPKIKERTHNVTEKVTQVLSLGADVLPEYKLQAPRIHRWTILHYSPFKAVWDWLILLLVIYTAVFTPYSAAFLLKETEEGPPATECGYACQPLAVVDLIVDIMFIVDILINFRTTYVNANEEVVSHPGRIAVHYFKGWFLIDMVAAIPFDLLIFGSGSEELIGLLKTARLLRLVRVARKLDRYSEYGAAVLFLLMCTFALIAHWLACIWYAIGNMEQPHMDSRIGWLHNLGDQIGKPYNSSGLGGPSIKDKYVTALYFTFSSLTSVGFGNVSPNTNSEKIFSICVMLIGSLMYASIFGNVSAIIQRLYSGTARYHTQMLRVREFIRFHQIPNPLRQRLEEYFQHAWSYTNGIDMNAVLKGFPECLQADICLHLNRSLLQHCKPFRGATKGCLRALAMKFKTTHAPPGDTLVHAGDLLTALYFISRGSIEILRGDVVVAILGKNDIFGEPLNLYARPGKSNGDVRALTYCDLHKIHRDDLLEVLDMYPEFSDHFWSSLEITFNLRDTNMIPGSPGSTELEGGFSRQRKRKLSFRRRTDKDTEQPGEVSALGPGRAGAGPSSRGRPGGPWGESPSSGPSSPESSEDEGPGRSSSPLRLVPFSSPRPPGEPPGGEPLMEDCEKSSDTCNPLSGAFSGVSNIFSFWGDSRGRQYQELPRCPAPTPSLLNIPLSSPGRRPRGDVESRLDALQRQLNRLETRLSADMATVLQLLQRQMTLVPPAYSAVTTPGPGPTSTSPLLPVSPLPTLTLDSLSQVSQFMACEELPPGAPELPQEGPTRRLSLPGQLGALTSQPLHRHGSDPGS
Sequence of Retinoic acid receptor RXR-alpha (Homo sapiens) (P19793 whole entry, looked up): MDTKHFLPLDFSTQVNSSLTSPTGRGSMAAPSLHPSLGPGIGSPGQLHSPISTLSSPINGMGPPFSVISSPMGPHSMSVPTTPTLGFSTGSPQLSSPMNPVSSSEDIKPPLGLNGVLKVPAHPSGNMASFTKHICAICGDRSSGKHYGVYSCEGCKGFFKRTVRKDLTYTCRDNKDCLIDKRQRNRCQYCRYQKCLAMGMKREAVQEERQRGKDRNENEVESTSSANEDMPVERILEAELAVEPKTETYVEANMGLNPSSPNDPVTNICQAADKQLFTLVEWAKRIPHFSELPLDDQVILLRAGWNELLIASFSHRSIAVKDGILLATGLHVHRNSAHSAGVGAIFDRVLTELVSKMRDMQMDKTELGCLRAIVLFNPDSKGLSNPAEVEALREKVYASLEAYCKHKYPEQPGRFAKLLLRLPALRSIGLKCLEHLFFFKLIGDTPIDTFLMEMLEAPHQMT
Sequence of Glucocorticoid receptor (Homo sapiens) (P04150 whole entry, looked up): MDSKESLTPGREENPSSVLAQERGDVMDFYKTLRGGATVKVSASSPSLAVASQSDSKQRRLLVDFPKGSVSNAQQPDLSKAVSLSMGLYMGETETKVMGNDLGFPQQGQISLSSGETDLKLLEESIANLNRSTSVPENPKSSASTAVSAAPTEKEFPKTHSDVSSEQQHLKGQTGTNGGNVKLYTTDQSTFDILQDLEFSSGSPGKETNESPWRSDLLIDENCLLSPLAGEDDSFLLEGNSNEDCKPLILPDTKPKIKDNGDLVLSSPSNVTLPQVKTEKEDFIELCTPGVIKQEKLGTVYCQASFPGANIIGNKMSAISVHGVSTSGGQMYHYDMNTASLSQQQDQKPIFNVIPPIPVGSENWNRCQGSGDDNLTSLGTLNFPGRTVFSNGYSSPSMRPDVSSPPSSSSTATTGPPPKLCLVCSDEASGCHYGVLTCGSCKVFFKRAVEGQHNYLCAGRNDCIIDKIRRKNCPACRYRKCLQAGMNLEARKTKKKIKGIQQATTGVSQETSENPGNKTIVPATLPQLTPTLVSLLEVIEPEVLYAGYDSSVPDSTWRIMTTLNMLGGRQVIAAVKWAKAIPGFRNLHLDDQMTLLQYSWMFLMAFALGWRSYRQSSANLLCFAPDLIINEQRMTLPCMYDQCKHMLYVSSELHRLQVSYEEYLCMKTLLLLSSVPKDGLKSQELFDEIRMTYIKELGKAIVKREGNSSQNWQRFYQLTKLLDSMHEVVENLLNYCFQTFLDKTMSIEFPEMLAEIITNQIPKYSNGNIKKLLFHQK
Sequence of Thyroid hormone receptor beta (Homo sapiens) (P10828 whole entry, looked up): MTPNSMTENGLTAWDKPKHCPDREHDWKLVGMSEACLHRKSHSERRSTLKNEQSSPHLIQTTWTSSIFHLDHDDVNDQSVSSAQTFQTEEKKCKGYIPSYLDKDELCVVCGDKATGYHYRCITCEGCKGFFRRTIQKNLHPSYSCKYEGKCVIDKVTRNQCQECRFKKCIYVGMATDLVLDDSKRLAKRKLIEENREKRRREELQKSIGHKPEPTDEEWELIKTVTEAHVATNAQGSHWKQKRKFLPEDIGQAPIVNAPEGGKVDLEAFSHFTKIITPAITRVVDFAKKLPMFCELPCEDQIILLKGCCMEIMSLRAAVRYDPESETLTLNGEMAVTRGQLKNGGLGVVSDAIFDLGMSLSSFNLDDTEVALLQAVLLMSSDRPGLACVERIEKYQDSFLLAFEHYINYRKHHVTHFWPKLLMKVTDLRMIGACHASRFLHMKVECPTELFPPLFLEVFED

For `CN(C)c1ccc(N=NS(=O)(=O)O)cc1`, the activation was -16.2% (inactive) in experiment [1]; 14.4% (inactive) and -3.49% (inactive) in experiment [3]. In addition, the result in [2], in experiment [6], in experiment [7], in experiment [9] and in experiment [10] was inactive. Besides, the max response in [4] is 49.1%; in experiment [8], -5.77%; in experiment [11] it was -9.95% and 2.36%; in [12] it was -16.5% (inactive) and -8.55% (inactive). For the same molecule, the Potency result in experiment [5] and in [14] was “inactive” each time. For the same molecule, the activity change % (negative = inhibition) in experiment [13] was -11.7% (inactive).

As to `O=c1cc(-c2ccccc2)oc2ccccc12`, the result in [15], in experiment [17], in [6], in [7], in experiment [9] and in [10] was inactive. Besides, the Potency result in experiment [16], in experiment [5] and in experiment [14] was “inactive” in each case. Besides, the activation was -23.6% (inactive) and -8.95% (inactive) in experiment [1]; -9.59% (inactive) and -14.8% (inactive) in experiment [3]. Also, the max response in experiment [4] was 43.6%; in experiment [8], 18.8%; in experiment [11], -11.8%; in experiment [12], -22.5% (inactive). In addition, the activity change % (negative = inhibition) in experiment [13] was -4.06% (inactive) and 9.92% (inactive).

As to `COc1cc(CNC(=O)CCCC/C=C/C(C)C)ccc1O`, the result in experiment [15], in experiment [18], in [6], in experiment [7], in experiment [9] and in [10] was inactive. Also, the Potency result in experiment [16], in [19], in experiment [5], in [20] and in [14] was “inactive” throughout. Also, the activation in experiment [3] was -1.19% (inactive) and -3.69% (inactive). Besides, the max response in experiment [4] is 7.93% and 37.4%; in [8] it was 3.03% and 16.9%; in experiment [11] it was 9.1%; in experiment [12] it was 4.06% (inactive). For the same molecule, the activity change % (negative = inhibition) in experiment [13] is 11.7% (inactive) and 10.6% (inactive).

In the case of `O=C(O)/C=C\C(=O)O`, the activation in experiment [3] was -2.26% (inactive). Besides, the Potency result in experiment [19] and in [5] was “inactive” in each case. Besides, the max response was -10.6% in experiment [4], -5.8% in experiment [8], 0.438% in [11] and 2.25% (inactive) in experiment [12]. Further, the call in experiment [6], in experiment [7], in [9] and in experiment [10] was inactive. For the same molecule, in experiment [13], the activity change % (negative = inhibition) is -2.36% (inactive).

For `Oc1ccccc1O`, the activation in experiment [3] was -6.14% (inactive). The molecule was classed as inactive in experiment [17], in experiment [7], in experiment [9] and in experiment [10]. In addition, in [8], the max response came to 7.41%. Also, in experiment [13], the activity change % (negative = inhibition) is -12.3% (inactive). For the same molecule, in experiment [14], the Potency entry was “inactive”.

Turning to `C#C[C@]1(O)CC[C@H]2[C@@H]3CCc4cc(O)ccc4[C@H]3CC[C@@]21C`, the activation in experiment [3] is -1.88% (inactive). The Potency in experiment [19] was 10 µM (active) and 12.6 µM (active). The max response in experiment [4] is -35.1% and -42.8%. Also, the Potency entry in experiment [5] and in experiment [14] was “inactive” in each case. Also, the result in [10] was inactive. Besides, the activity change % (negative = inhibition) in experiment [13] was -23% (inactive).
